Assay outcomes: PubChem, Buhrlage Lab, Dana-Farber Cancer Institute and Novartis Institutes for BioMedical Research (Cambridge, Mass)
A selection: hits, their analogues and other compounds. The true share with any hit is near 12%.
USP17 block = inhibitors of human USP17 deubiquitinase. hit rate 6.5% among 47,000. Ubiquitin carboxyl-terminal hydrolase 17-like protein 5 (Homo sapiens), A8MUK1. purified USP17, Ub-rhodamine cleavage fluorescence, 3 h. inhibition, % at 50 µM
USP28 inh = inhibitors of human USP28 deubiquitinase; inhibition, % at 25 µM; Ubiquitin carboxyl-terminal hydrolase 28 (Homo sapiens), Q96RU2; hit rate 3% among 47,000; purified USP28, Ub-rhodamine cleavage fluorescence, 30 min
Target sequence (Q96RU2 whole entry, looked up): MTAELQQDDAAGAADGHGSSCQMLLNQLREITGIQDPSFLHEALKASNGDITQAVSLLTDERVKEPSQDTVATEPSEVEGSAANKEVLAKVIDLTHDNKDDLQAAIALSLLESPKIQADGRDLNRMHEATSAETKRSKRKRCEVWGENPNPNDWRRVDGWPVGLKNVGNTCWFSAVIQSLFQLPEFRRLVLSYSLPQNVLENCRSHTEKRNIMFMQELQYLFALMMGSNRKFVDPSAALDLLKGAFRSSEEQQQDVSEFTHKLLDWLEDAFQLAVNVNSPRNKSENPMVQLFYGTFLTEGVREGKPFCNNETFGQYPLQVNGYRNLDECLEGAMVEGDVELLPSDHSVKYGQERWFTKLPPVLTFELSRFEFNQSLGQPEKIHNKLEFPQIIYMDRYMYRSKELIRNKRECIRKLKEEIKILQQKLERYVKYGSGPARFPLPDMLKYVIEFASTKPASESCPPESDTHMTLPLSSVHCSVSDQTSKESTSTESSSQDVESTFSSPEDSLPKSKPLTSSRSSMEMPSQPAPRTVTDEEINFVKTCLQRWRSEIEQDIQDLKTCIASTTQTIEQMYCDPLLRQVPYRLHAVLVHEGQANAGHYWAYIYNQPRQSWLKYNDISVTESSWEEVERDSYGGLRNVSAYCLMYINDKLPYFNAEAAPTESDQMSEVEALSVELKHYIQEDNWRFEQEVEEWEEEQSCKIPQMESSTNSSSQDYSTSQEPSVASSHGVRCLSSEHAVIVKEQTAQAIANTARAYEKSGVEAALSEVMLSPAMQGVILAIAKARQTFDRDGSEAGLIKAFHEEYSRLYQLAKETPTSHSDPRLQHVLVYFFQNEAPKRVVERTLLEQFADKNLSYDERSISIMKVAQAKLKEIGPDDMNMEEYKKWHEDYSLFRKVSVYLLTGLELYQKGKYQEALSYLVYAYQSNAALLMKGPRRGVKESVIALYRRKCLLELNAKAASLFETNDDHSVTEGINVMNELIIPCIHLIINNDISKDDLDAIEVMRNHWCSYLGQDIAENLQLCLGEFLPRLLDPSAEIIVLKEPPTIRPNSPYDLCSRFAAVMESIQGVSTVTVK
USP30 inh = inhibitors of human USP30 deubiquitinase | Ubiquitin carboxyl-terminal hydrolase 30 (Homo sapiens), Q70CQ3 | purified USP30, Ub-rhodamine cleavage fluorescence | inhibition, % at 25 µM | hit rate 5.3% among 47,000
OTUD3 block = inhibitors of human OTUD3 deubiquitinase; OTU domain-containing protein 3 (Homo sapiens), Q5T2D3; purified OTUD3, Ub-rhodamine fluorescence, 2 h; inhibition, % at 25 µM; hit rate 0.7% among 47,000
Active calls of the source: *; / = not tested or not shown. Rule as the data show it: active = inhibition above about 30%; inactive = the rest.

SMILES	USP17 block	USP28 inh	USP30 inh	OTUD3 block
CCn1cc(S(=O)(=O)Nc2ccccc2F)c2cccnc21	8	1	-35	3
Cc1nc(-c2csc(S(=O)(=O)Nc3cccc(C)c3C)c2)no1	-5	0	2	0
O=C(Nc1ccc(S(=O)(=O)NC2=NCCCCC2)cc1)c1ccccc1	0	-15	-25	-15
O=C(NCc1ccco1)C1CCN(c2cncnc2N2CCCC2)CC1	-14	-6	-40	-15
O=C1CC[C@H](O)c2cccc(O)c21	6	3	3	21
CCCn1c(NC(=O)c2cccnc2)nc2ccccc21	17	31*	-5	0
Cc1sc(NC(=O)CNc2ccccc2)nc1-c1ccc2c(c1)CCN2C(=O)C1CCCCC1	47*	10	-2	-2
COc1ccc(S(=O)(=O)Nc2ccc(Cn3cncn3)cc2)cc1OC	-2	-12	-65	-6
CN(C)c1cccc(-c2nnc(C3(c4cccc(Br)c4)CCOCC3)o2)c1	17	19	10	15
CC1(C(=O)NC2CCCC2)CN(S(C)(=O)=O)CC(=O)N1c1ccccc1F (stereo not drawn)	5	1	5	2
COc1ccc2ncc3c(-c4ccc(C)cc4)nn(-c4ccc(F)cc4)c3c2c1	57*	-14	-12	-7
O=C(CSc1ncnc2c1sc1nc(-c3ccccc3)c3c(c12)CCC3)Nc1ccc(Cl)c(Cl)c1	-23	-35	-118	-36
Cn1c(-c2c(-c3ccccc3)n[nH]c2-c2ccccc2Cl)nc2ccccc21	-6	38*	7	-8
O=C(OCC(=O)N1CCc2ccccc21)c1cc([N+](=O)[O-])ccc1NCCO	60*	/	/	8
Cc1ccc(OCc2nc(C)c(C(=O)NCC3CCCO3)s2)cc1 (stereo not drawn)	-11	-5	-22	-7
CCOc1ccc(NCc2nc3ccccc3n2Cc2ccccc2)cc1	16	11	3	4
Cc1cccc(-n2ncc3c(N(CCO)CCO)ncnc32)c1	24	10	34*	15
O=c1oc2ccccc2cc1-c1nc(-c2ccc(Oc3ccccc3)cc2)cs1	42*	36*	-127	-29
CC(=O)Nc1ccc(-n2cnc(C(=O)NC3CCCC3)c2)nc1	-7	1	-1	2
CC(C)(C)CN1CC[C@H](c2nnc(-c3ccco3)o2)C1	-17	-16	-13	-6
COc1ccc(CNc2ncc(C(=O)Nc3ccccc3)c(C)n2)cc1	-128	-54	-267	-53
Cc1ccc(-c2nc(NC(=O)c3ccccn3)sc2C)cc1	-14	13	24	12
O=C(Cn1cccc1-c1nnc(C2CCC2)o1)Nc1ccc(F)cc1	-60	-13	-167	-15
Cc1cccc(NC(=O)COc2cc(C)nc(N3CCCCC3)n2)c1	/	14	30*	18
Cc1ccc(N2CC(c3nc4ccccc4n3CCCCOc3ccccc3)CC2=O)cc1 (stereo not drawn)	17	22	52*	26
SMILES	USP17 block	USP28 inh	USP30 inh	OTUD3 block
Cc1ccc(S(=O)(=O)N2CC(C)C(=O)Nc3ccccc32)cc1 (stereo not drawn)	-6	-1	-8	-6
Cc1sc(NC(=O)CN2CCCC2)nc1-c1ccc2c(c1)CCN2C(=O)c1cccc(F)c1	18	27	35*	5
O=C1CCCC[C@]2(CN(C(=O)Cn3nnc4ccccc43)C[C@H]2c2ccccc2F)N1	8	12	8	9
CCc1ccc(CN2CCC3(CC2)CN(c2cncnc2)C(=O)CO3)o1	-51	-43	-160	-53
CC(C)N1CCc2c(sc(NC(=O)CSc3ccc(Cl)cc3)c2C(N)=O)C1	50*	24	18	-6
CCc1ccc(C(=O)Nc2ccc(OC)c(OC)c2)cc1	12	20	1	1
CCCCCCCC/C=C\CCCCCCCc1cc(O)cc(O)c1C(=O)O	7	0	29	6
O=C(CCC(=O)N(c1ccccc1)c1ccccc1)Nc1cccc(C(F)(F)F)c1	18	15	34*	26
CC(C)c1ccc(CNc2nc3ccncc3n(C)c2=O)cc1	0	5	-6	6
O=C1C=C(O)c2c(O)cccc2C1=O	92*	51*	-28	14
O=C(NC1CC1)c1ccc2onc(-c3coc(-c4ccccc4)n3)c2c1	24	5	38*	12
Cc1nnc(Sc2cc(C(=O)NCc3ccco3)c3ccccc3n2)s1	12	-15	-64	0
COc1ccccc1Nc1cc(C)nc2nc(-c3ccco3)nn12	41*	-4	-32	-27
CC(C)N(C(=O)Cn1c(=O)[nH]c2ccccc21)c1ccccc1	58*	9	15	7
COc1ccc(S(=O)(=O)N(CC(=O)NCc2ccc3c(c2)OCO3)c2ccc(F)cc2)cc1OC	34*	20	38*	17
COc1ccc(OC)c(-c2nn(-c3ccccc3)cc2C(=O)N2CCN(CCN3CCCC3)CC2)c1	-3	-16	-39	-19
O=C(Cn1c(=O)n(CCC(=O)NC2CCCC2)c(=O)c2ccccc21)Nc1ccccc1F	14	3	19	10
Cc1ccc(COc2cc(C(=O)NCc3ccccc3)c3ccccc3n2)cc1	-20	-8	1	-8
O=C(CC1C(=O)Nc2ncnn21)Nc1ccc2c(c1)OCCO2 (stereo not drawn)	6	7	16	15
COc1cc(C)c2c(=O)c3c(oc2c1)C(=O)c1c(O)c(OC)cc(O)c1C3=O	71*	35*	-30	33*
CCc1noc(-c2ccc(OCC(=O)Nc3cc(C)cc(C)c3)cc2)n1	25	10	44*	0
CCn1c(=O)c2sccc2n2c(CCC(=O)NC3CCCCCC3)nnc12	13	11	29	18
CCOC(=O)c1cnc(C(F)(F)F)nc1Sc1n[nH]c(-c2cccs2)n1	86*	-5	5	9
CCOc1ccc2cc3c(nc2c1)OC(=O)N(Cc1ccc(OC)cc1)C3	27	14	38*	21
Cc1ccc(-n2c(-c3ccccc3)cn3c4c(=O)[nH]c(=O)n(C)c4nc23)cc1C	78*	5	-44	0
SMILES	USP17 block	USP28 inh	USP30 inh	OTUD3 block
Cc1ccc(Cl)cc1-n1ncc2c(NCc3ccco3)ncnc21	-29	-1	-62	-7
COC(=O)c1ccc(Cn2cnc3ccc(Br)cc3c2=O)o1	-13	80*	-5	2
O=C(Nc1ccccc1)c1ccn(COc2ccccc2F)n1	-2	25	-5	-4
O=C(Nc1ccc(Cl)cc1)C1CCN(c2nc3nc[nH]c(=O)c3s2)CC1	-5	-7	-5	-5
O=C(Nc1ccc(F)cc1)Nc1ccc2ccccc2n1	18	10	31*	5
CCn1nnc(NCc2cc(Cl)ccc2OCc2ccccc2Cl)n1	6	6	9	8
O=C(Nc1ccccn1)N1C[C@@H]2c3nccn3-c3ccccc3[C@@H]2C1	14	9	34*	13
